From PubChem
In the library only some 4.6% were active in any assay of this set; here they are far more common.
tim23-1 inh – growth inhibitors of tim23-1 mutant yeast, primary screen, luminescence, uHTS; S. cerevisiae tim23-1 growth, BacTiter-Glo luminescence, 24 h; inhibition, % at 20 µM; 1.3% of 330,000 active;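 active = growth inhibition of the mutant yeast at or above 50%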;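 note: temperature-sensitive mutant grown at 25 °C; plate controls were DMSO-treated mutant yeast for no effect and medium wells lacking yeast for full effect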
SKKanGAS inh – S. pyogenes SKKanGAS growth inhibitors in kanamycin, primary screen, streptokinase expression inhibitor project, SKKanGAS strain, BacTiter-Glo luminescence; 1.3% of 300,000 active; AID 1662, 2009; inhibition, % at 7.5 µM; 6 h;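 active = mean replicate score, as percent of positive control median, at least 50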;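 note: strain carries kanamycin resistance gene driven by streptokinase promoter and grows in 40 µg/ml kanamycin; loss of luminescence reflects streptokinase promoter inhibition or plain growth inhibition; 0% = median of DMSO wells and 100% = positive control at its reference dose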
PfHsp90 set2 – growth inhibition of PfHsp90-expressing yeast, primary screen, antimalarial PfHsp90 inhibitor project, S. cerevisiae, BacTiter-Glo luminescence, single point, set 2; inhibition, % at 9.4 µM; BacTiter-Glo ATP, 48 h; yeast lacking PDR1 and PDR3 efflux regulators; 0.32% of 310,000 active; AID 504621, 2011;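 active = every replicate shows inhibition above about 80%, whatever the replicate mean, limit read from the data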;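 note: 0% = DMSO neutral controls and 100% = 20 µM radicicol positive controls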
TIM10 inh – growth inhibitors of isogenic TIM10 control yeast, primary screen, counter-screen for tim10-1 yeast inhibitor project, luminescence, uHTS; S. cerevisiae TIM10 strain growth, BacTiter-Glo luminescence, 24 h; inhibition, % at 10 µM; 1.4% of 330,000 active; AID 463195, 2010;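 active = inhibition of 40% or more at the single tested concentration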;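 note: wild-type TIM10 isogenic control strain grown at permissive 25 °C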
V-ATPase pH – regulators of yeast V-ATPase proton pumping, primary screen, pHLuorin cytosolic pH fluorescence; S. cerevisiae; response, % at 10 µM; 0.37% of 350,000 active; AID 504577, 2011; in the data active = response mostly above about 7.3%, no sharp cut-off; inactive = mostly below about 5.4%; note: actives read high
tim10-1 inh – growth inhibitors of tim10-1 mutant yeast, primary screen, luminescence, uHTS | inhibition, % at 20 µM | AID 463190, 2010 | S. cerevisiae tim10-1 ts strain growth, BacTiter-Glo, 24 h | 2.2% of 330,000 active;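 active = inhibition of at least 40%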;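 note: mutant grown at 25 °C; 0% = DMSO wells with yeast and 100% = wells holding no yeast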
Starred values were filed as active, the others as inactive; / = not tested or not shown.

SMILES | tim23-1 inh | SKKanGAS inh | PfHsp90 set2 | TIM10 inh | V-ATPase pH | tim10-1 inh
Cn1nc(-c2ccccc2)c(C(O)c2ccc(Cl)cc2)c1Cl (stereo not drawn) | 19 | -3 | 1 | 3 | 2 | 21
COc1cc(/C=C2\SC(=S)N(CCC(=O)Nc3ccccc3)C2=O)cc(OC)c1OC | 28 | 15 | -23 | 12 | -1 | 17
COC(=O)c1cc(CSc2nc3ccccc3c(=O)n2C)oc1C | 14 | -1 | -4 | 4 | -5 | 17
CCCNC(=O)Cn1nc(-c2ccccc2OC)ccc1=O | / | / | / | / | -1 | /
Cc1cc(Cl)ccc1OC(C)C(=O)Nc1ccc(S(=O)(=O)Nc2cnc3ccccc3n2)cc1 (stereo not drawn) | 0 | 67* | / | 10 | 6 | 33
CC(=O)N1CCN(C(=O)c2cc3c(s2)CCCC3)CC1 | / | / | / | / | 18* | /
COc1ccc(/C=C/C(=O)NC(=S)NNC(=O)Cc2cccs2)cc1 | -38 | 109* | 0 | 2 | 0 | -3
CCOC(=O)C1(C(=O)OCC)NC(=O)CC1C(C)C (stereo not drawn) | / | / | / | / | 2 | /
Cc1ccc(O)c(C(=O)CC(=O)c2cccc(F)c2)c1 | 17 | 81* | / | 6 | -3 | -2
O=C(NC(=S)N1CCN(C(c2ccccc2)c2ccccc2)CC1)c1ccc(S(=O)(=O)N2CCOCC2)cc1 | -10 | 66* | -17 | 24 | 2 | 17
CN(Cc1ccco1)c1ncnc2ccc(-c3ccc4c(ccn4C)c3)cc12 | 34 | / | 32 | 8 | -1 | 13
C/C(=N/Nc1ccccc1[N+](=O)[O-])c1ccc(C)c([N+](=O)[O-])c1 | 3 | -8 | 0 | 13 | -1 | -11
O=C(COC(=O)C1C2CC3OC(=O)C1C3C2)Nc1cccc(Cl)c1 (stereo not drawn) | 4 | -5 | -5 | -6 | -4 | 7
CCOC(=O)c1c(CN(C)C)n(-c2ccc(C)cc2)c2cc(Br)c(O)cc12 | 15 | 100* | -12 | 31 | 2 | 22
O=c1[nH]c(NCCO)nc2c1C1(CCCC1)Cc1ccccc1-2 | 10 | -14 | 34 | 4 | -4 | 20
O=C(Nc1nccs1)c1cn(-c2ccccc2)nc1-c1ccccc1 | 41 | 22 | -10 | 37 | -1 | 28
CCCc1nc2ccccc2c(=O)n1NC(=O)c1c(O)c2cccc3c2n(c1=O)CCC3 | 11 | 73* | -10 | 1 | -3 | -15
c1ccc(-c2nnc(-c3c[nH]c4ccccc34)nc2-c2ccccc2)cc1 | 29 | 65* | -48 | 18 | -4 | 24
Cc1c2cc(O)c(=O)cc-2oc2cc(O)c(O)cc12 | 4 | 16 | 55 | -19 | 206* | 17
CCN(CC)CC(=O)Nc1ccc([N+](=O)[O-])cc1 | -10 | -6 | -10 | 19 | 0 | -3
COc1ccccc1NC(=S)N=Nc1c(O)[nH]c2ccc(Br)cc12 | 9 | 93* | 23 | 12 | -2 | 12
CC(C)COc1ccc(-c2nn(-c3ccccc3)cc2C(=O)Nc2nccs2)cc1 | -7 | 96* | -8 | 6 | -4 | 32
CC(C)Cc1csc(NC(=O)c2ccc(Br)cc2)c1C(=O)O | 30 | 70* | 1 | 24 | -1 | -12
O=C(CNc1ccc(C(F)(F)F)cc1)Nc1cccc(S(=O)(=O)N2CCCCC2)c1 | / | / | / | / | 5 | /
CC(C(=O)Nc1ccc2c(c1)OCO2)N1CCC(N2CCCCC2)CC1 (stereo not drawn) | 16 | / | 11 | 4 | -2 | 8
SMILES | tim23-1 inh | SKKanGAS inh | PfHsp90 set2 | TIM10 inh | V-ATPase pH | tim10-1 inh
O=C1CC(N2CCCCCC2)C(=O)N1c1ccc2c(c1)OCO2 (stereo not drawn) | 29 | 2 | 121* | 25 | 4 | 39
O=C(COc1ccc(F)cc1Cl)Nc1nc(-c2ccccn2)cs1 | 33 | 110* | -94 | 0 | -1 | 28
COc1ccc(NC(=O)N(C)C[C@H]2Oc3ccc(NC(=O)NC4CCCCC4)cc3C(=O)N([C@H](C)CO)C[C@@H]2C)cc1 | -5 | / | 46 | 3 | 3 | -2
CCc1ccc(CNC(=O)C2CC(=O)N(C3CCCC3)C2)cc1 (stereo not drawn) | -2 | 2 | -4 | 2 | -3 | -21
O=[N+]([O-])c1cccc(-c2nc(-c3ccccc3)c(-c3cccs3)[nH]2)c1 | 10 | -6 | -20 | 14 | -2 | 17
Clc1cccc2c1CCN(Cc1nc(-c3cnccn3)no1)C2 | 13 | -4 | -49 | -2 | -2 | 8
COc1cc(C(=O)NC(=S)NNC(=O)[C@H]2C[C@@H]2c2ccccc2)cc(OC)c1OC | 14 | 90* | 9 | 16 | -6 | 31
COP(=O)(OC)c1ccc(NCc2cc(O)ccc2O)cc1 | / | / | -7 | / | 1 | /
COC(=O)c1cccc(-n2nnnc2SCC(=O)Nc2nc3c(s2)CCCC3)c1 | 0 | 12 | -38 | 2 | 24* | -1
Cn1c(SCCN2CCCC2)nnc1C1CCN(S(=O)(=O)c2cccc(F)c2)CC1 | 8 | 9 | -8 | -9 | -3 | -19
COc1cc(/C=C2\SC(=S)N(CCC(=O)Nc3cccc(O)c3)C2=O)cc(OC)c1OC | 14 | 57* | 4 | 7 | -1 | 11
O=C(/C=C/c1ccccc1)Nc1cccc(C(=O)N2CCCCC2)c1 | / | / | -34 | / | 4 | /
COc1ccc(NC(=S)Nc2nc(CC(=O)Nc3ccccc3OC)cs2)cc1 | 0 | 58* | -10 | 9 | 0 | 18
CCOC(=O)c1cnc2ccc(OCC)cc2c1N(C)Cc1ccccc1 | 20 | 11 | / | -1 | 0 | 12
Cc1cc(C)c(C#N)c(N2CCN(c3ccccc3F)CC2)n1 | 26 | 50* | 20 | 0 | -1 | 5
O=C(O)/C=C/c1ccc([N+](=O)[O-])o1 | 4 | -18 | 10 | 0 | -1 | -1
O=C1/C(=N\S(=O)(=O)c2cccs2)C([n+]2cccc(Cc3ccccc3)c2)=C([O-])c2ccccc21 | -19 | 106* | -8 | -27 | 6 | -13
O=C(Nc1nnc(-c2ccccc2)o1)c1ccc(Cl)cc1 | 19 | 92* | -89 | 8 | 2 | 4
COc1ccc(C(=O)c2ccc(N3CCN(C4CC(=O)NC4=O)CC3)cc2)cc1F (stereo not drawn) | 14 | 73* | 4 | -7 | -1 | 9
CCCCNC(=S)Nc1ccc(Oc2ccccc2)cc1 | 42 | 2 | 16 | 17 | 4 | 16
